The record followed here is the supplement of paper PMC10849652.

Targets with a hit are over-represented here; the source holds about 7,900 in all. About 0.6% of all pairs of compound and target were hits. Values without a mark were called inactive.

Chain of UniProt Q6P1L5 (Q6P1L5 whole entry, looked up): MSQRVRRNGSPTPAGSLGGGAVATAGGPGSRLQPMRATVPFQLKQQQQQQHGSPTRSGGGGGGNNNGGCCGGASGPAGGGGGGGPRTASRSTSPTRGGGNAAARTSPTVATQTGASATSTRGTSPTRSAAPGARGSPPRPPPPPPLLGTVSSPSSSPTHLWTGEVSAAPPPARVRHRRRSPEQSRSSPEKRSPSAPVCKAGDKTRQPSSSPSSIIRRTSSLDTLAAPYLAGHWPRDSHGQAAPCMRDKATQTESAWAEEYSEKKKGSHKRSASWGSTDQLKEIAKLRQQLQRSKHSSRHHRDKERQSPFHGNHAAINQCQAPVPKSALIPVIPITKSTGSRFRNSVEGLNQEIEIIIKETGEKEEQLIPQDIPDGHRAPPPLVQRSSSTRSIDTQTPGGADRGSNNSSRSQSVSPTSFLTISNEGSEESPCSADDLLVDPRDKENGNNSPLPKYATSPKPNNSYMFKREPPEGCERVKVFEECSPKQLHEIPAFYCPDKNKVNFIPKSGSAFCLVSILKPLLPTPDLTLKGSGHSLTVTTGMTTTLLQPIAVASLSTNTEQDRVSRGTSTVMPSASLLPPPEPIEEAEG
Chain of UniProt Q96GQ7 (Q96GQ7 whole entry, looked up): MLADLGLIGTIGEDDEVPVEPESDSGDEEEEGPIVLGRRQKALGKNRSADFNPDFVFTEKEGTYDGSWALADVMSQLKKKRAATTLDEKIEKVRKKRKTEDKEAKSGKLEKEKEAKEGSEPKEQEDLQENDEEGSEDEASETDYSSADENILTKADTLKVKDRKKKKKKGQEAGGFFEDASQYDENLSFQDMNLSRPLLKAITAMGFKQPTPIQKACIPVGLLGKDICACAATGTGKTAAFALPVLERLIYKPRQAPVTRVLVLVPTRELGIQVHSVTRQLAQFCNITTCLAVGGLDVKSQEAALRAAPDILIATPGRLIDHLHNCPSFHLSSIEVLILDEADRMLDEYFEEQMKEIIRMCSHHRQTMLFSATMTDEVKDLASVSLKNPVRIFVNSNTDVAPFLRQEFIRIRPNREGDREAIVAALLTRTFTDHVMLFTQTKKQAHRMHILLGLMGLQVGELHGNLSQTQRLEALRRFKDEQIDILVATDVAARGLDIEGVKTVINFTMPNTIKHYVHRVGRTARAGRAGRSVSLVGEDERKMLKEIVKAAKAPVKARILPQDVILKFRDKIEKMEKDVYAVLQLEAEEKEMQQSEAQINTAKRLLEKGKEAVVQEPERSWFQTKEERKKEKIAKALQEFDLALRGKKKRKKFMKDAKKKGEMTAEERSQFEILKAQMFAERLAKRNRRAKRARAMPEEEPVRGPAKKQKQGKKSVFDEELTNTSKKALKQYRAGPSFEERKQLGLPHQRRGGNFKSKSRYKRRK
Chain of UniProt Q6UX07 (Q6UX07 whole entry, looked up): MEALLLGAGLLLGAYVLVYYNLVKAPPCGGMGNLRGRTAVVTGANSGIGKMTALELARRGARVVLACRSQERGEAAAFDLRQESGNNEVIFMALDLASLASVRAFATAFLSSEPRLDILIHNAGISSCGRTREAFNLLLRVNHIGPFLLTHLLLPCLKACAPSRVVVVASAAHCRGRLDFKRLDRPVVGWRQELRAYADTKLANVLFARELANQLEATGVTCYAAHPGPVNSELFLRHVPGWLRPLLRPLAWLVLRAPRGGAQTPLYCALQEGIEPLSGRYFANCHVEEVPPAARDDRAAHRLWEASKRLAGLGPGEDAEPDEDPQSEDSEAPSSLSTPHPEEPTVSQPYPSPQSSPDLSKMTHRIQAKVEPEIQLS
Chain of UniProt P25774 (P25774 whole entry, looked up): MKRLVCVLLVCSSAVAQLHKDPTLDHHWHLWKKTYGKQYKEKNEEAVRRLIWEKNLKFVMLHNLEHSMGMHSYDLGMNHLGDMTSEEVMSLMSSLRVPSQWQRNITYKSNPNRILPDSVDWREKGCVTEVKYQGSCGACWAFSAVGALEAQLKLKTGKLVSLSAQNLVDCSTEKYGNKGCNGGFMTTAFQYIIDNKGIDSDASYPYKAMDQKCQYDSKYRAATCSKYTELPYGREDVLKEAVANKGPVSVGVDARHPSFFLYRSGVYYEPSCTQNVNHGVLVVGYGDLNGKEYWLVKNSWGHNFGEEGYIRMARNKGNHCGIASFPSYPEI
Chain of UniProt Q04637 (Q04637 whole entry, looked up): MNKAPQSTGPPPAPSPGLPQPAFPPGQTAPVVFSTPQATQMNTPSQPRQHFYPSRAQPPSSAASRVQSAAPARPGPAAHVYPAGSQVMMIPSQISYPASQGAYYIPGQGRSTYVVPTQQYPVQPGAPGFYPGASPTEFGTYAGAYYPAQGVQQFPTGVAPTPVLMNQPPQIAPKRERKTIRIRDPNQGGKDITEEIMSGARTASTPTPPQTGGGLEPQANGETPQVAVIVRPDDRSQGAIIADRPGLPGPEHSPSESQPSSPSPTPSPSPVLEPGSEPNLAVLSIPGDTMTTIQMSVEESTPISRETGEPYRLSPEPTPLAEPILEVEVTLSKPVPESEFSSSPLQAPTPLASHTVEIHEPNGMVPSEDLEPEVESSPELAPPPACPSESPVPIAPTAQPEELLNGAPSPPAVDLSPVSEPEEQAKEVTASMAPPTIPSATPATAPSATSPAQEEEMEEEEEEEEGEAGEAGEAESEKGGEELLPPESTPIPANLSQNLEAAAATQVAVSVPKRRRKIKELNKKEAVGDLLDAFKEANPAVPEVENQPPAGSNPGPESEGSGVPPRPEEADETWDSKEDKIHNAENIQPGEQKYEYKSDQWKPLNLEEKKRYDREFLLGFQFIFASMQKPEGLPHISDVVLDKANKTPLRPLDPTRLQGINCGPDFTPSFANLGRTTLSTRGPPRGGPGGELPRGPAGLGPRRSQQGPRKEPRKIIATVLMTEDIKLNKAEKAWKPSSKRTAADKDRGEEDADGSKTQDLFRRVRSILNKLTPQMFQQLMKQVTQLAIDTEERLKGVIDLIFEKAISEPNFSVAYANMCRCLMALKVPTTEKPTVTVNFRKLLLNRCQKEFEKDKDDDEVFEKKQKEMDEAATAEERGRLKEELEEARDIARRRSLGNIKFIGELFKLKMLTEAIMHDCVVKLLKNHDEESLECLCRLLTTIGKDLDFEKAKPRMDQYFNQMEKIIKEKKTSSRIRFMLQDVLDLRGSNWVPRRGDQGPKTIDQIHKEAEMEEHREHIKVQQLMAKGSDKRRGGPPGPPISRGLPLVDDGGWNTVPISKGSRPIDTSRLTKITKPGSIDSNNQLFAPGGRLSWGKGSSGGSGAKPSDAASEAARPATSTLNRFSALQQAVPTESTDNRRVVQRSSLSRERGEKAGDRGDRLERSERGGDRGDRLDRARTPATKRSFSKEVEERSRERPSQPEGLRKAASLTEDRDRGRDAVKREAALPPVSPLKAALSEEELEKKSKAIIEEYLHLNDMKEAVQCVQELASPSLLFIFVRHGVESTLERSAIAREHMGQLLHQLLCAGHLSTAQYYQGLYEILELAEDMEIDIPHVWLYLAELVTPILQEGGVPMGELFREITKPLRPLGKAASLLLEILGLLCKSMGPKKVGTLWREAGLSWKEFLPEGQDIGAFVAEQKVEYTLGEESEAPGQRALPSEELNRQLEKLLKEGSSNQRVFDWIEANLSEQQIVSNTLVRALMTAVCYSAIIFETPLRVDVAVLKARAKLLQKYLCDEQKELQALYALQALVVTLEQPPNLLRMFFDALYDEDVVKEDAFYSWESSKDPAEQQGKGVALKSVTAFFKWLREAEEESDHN
Chain of UniProt Q96RI0 (Q96RI0 whole entry, looked up): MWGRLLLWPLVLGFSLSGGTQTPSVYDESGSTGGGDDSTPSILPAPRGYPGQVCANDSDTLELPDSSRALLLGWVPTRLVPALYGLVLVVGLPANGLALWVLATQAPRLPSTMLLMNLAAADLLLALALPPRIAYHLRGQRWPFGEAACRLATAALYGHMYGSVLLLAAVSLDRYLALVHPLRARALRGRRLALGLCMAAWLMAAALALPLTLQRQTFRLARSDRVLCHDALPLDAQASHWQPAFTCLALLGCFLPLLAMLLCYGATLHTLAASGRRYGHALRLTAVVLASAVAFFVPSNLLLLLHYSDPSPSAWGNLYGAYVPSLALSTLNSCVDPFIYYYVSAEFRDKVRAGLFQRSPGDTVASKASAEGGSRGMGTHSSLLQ
Chain of UniProt Q8TAG9 (Q8TAG9 whole entry, looked up): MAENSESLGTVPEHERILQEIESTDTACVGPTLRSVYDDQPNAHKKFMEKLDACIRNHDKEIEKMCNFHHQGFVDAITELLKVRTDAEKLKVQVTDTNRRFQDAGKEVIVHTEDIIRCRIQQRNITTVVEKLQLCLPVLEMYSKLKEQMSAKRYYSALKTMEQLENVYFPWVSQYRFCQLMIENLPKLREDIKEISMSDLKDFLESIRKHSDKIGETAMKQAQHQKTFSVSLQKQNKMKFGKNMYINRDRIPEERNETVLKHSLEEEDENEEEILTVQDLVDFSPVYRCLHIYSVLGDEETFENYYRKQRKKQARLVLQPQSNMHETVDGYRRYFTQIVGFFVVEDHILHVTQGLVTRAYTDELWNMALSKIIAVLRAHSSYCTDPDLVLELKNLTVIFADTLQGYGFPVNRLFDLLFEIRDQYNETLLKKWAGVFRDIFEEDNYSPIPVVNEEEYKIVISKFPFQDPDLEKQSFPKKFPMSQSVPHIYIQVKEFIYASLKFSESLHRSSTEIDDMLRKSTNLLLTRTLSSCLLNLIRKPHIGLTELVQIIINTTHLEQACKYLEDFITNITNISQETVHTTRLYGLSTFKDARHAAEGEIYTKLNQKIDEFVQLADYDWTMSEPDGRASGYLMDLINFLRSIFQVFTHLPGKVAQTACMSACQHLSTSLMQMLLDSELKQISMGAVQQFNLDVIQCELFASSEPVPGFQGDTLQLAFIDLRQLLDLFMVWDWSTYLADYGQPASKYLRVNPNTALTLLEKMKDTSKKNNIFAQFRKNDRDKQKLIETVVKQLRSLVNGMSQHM
Chain of UniProt Q4LDG9 (Q4LDG9 whole entry, looked up): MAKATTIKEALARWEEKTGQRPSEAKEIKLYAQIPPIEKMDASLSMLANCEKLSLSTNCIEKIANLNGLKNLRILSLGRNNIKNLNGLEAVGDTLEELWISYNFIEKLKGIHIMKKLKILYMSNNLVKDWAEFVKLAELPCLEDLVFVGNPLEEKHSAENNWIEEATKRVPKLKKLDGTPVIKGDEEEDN

Compound in one experiment: CC1=C2C(=CC=C1)N=C(N(C2=O)C3=CC=CC=C3C)CN4C=NC5=C(N=CN=C54)N
The experiment can be described thus: log2 fold change, soluble protein after heating vs DMSO (PISA); higher = thermal stabilisation; K562 cells, 10 uM, 30 min; active = over 0.2 and 3.5 SD of the protein, either way, in both replicates (recomputed). Summed up: (§1)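 Quantification of soluble protein used TMTpro 16plex LC-MS/MS, with channel sums equalised. Samples were the supernatant after 21,000xg for 90 min of pooled aliquots from K562 cells (2×10^6 cells/mL) treated with 10 μM compound for 30 min, heated for 3 min over 48°C-58°C, and extracted in PBS with 0.5% NP-40 at 4°C. Values, from duplicates, describe thermal stability against control samples on a log2 fold-change scale.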
In the case of CYP24A1 (UniProt Q07973), the log2 fold change is -0.175.
With DOP1A (UniProt Q5JWR5), the log2 fold change is 0.049.
Turning to ENTR1 (UniProt Q96C92), the log2 fold change was 0.191.
On the same count and under the same terms, in the case of ELAC1 (UniProt Q9H777) it was 0.146; in that of DDX27 (UniProt Q96GQ7), -0.157.
Turning to ELMO1 (UniProt Q92556), the log2 fold change was 0.026.
Consider F2RL3 (UniProt Q96RI0), for which the log2 fold change is 0.06.
As to DCP2 (UniProt Q8IU60), the log2 fold change was -0.044.
Same read-out and setting: in the case of DNAL1 (UniProt Q4LDG9) it was -0.264.
On to FAM117B (UniProt Q6P1L5), for which the log2 fold change was 0.116.
DDX11 (UniProt Q96FC9): the log2 fold change was 0.335.
Still for that read-out and setting: in the case of DENND1A isoform 6 (UniProt Q8TEH3) it was 0.146; in that of DHRS13 (UniProt Q6UX07), 0.099; in that of DLK1 (UniProt P80370), 0.198.
Same read-out and setting: in the case of EEF2K (UniProt O00418) it was 0.145.
Still for that read-out and setting: in the case of DNAH5 (UniProt Q8TE73) it was 0.08; in that of CTNNBL1 (UniProt Q8WYA6), 0.17; in that of EIF4G1 (UniProt Q04637), 0.011.
On to DERPC (UniProt P0CG12), for which the log2 fold change is -0.015.
Regarding EXOC6 (UniProt Q8TAG9), the log2 fold change was 0.072.
As for EIF3J isoform 2 (UniProt O75822), the log2 fold change was 0.25.
For CTSS (UniProt P25774), the log2 fold change is -0.033.
Consider FAM135A (UniProt Q9P2D6), for which the log2 fold change was 0.106.
Still for that read-out and setting: in the case of FAM207A (UniProt Q9NSI2) it was 0.001.
With FADS1 (UniProt F5GYH4), the log2 fold change was -0.02.

Compound in the next experiment: Cc1sc2c(c1C)C(c1ccc(Cl)cc1)=N[C@@H](CC(=O)OC(C)(C)C)c1nnc(C)n1-2
The experiment is described as above. Summed up: as §1
CYP24A1 (UniProt Q07973): the log2 fold change was 0.266.
Consider DDX27 (UniProt Q96GQ7), for which the log2 fold change is 0.12.
Consider ELF1 (UniProt P32519), for which the log2 fold change is 0.017.
Take ERF (UniProt P50548): the log2 fold change is -0.515.
Still for that read-out and setting: in the case of F2RL3 (UniProt Q96RI0) it was -0.197; in that of DCP2 (UniProt Q8IU60), 0.077.
For ENTPD7 (UniProt Q9NQZ7), the log2 fold change is 0.173.
On the same count and under the same terms, in the case of FAM117B (UniProt Q6P1L5) it was -0.097.
Regarding DDX11 (UniProt Q96FC9), the log2 fold change was 0.059.
On the same count and under the same terms, in the case of CYB561A3 isoform 2 (UniProt Q8NBI2) it was -0.075; in that of DENND1A isoform 6 (UniProt Q8TEH3), 0.284; in that of DHRS13 (UniProt Q6UX07), 0.218.
Turning to DNAH5 (UniProt Q8TE73), the log2 fold change is 0.139.
Take EIF4G1 (UniProt Q04637): the log2 fold change is 0.098.
On to CWF19L2 (UniProt Q2TBE0), for which the log2 fold change is 0.028.
Turning to EXOC6 (UniProt Q8TAG9), the log2 fold change is 0.031.
Consider ELOVL7 (UniProt A1L3X0), for which the log2 fold change is -0.066.
Still for that read-out and setting: in the case of EIF2AK3 (UniProt Q9NZJ5) it was -0.196; in that of EIF3J isoform 2 (UniProt O75822), 0.049; in that of CTSS (UniProt P25774), -0.192.
With FAM207A (UniProt Q9NSI2), the log2 fold change is 0.021.
The same measure, in the same setting: in the case of FADS1 (UniProt F5GYH4) it was -0.036.
On to DYNC1I2 isoform 2 (UniProt Q13409), for which the log2 fold change is -0.068.
In the case of EID1 (UniProt Q9Y6B2), the log2 fold change was -0.135.
As to EEF1D isoform 3 (UniProt P29692), the log2 fold change is -0.694.
As for EHBP1 (UniProt Q8NDI1), the log2 fold change was 0.041.

Compound in another experiment: c1ccc([C@@H]2C[C@H]2NC2CCNCC2)cc1
Described as above. Summed up:
as §1
Regarding EDRF1 (UniProt Q3B7T1), the log2 fold change was -0.061.
For the target ELAC1 (UniProt Q9H777), the log2 fold change was 0.059.
As to DDX27 (UniProt Q96GQ7), the log2 fold change was -0.046.
Turning to ELF1 (UniProt P32519), the log2 fold change was 0.007.
As for F2RL3 (UniProt Q96RI0), the log2 fold change was 0.032.
With DCP2 (UniProt Q8IU60), the log2 fold change was 0.068.
For DNAL1 (UniProt Q4LDG9), the log2 fold change was 0.03.
With FAM117B (UniProt Q6P1L5), the log2 fold change was -0.024.
On to CYB561A3 isoform 2 (UniProt Q8NBI2), for which the log2 fold change is 0.002.
For DBNL (UniProt Q9UJU6), the log2 fold change is -0.099.
Turning to DHRS13 (UniProt Q6UX07), the log2 fold change was -0.14.
For DLK1 (UniProt P80370), the log2 fold change was 0.051.
Take EEF2K (UniProt O00418): the log2 fold change was -0.082.
In the case of DNAH5 (UniProt Q8TE73), the log2 fold change is 0.062.
Still for that read-out and setting: in the case of EIF4G1 (UniProt Q04637) it was -0.028.
Consider CWF19L2 (UniProt Q2TBE0), for which the log2 fold change was 0.135.
For EXOC6 (UniProt Q8TAG9), the log2 fold change is -0.069.
On the same count and under the same terms, in the case of ELOVL7 (UniProt A1L3X0) it was -0.01.
Turning to EIF2AK3 (UniProt Q9NZJ5), the log2 fold change was 0.059.
With CTSS (UniProt P25774), the log2 fold change is 0.037.
As for DYNC1I2 isoform 2 (UniProt Q13409), the log2 fold change is 0.14.
Take EHBP1 (UniProt Q8NDI1): the log2 fold change is 0.229.
As for DNM2 isoform 4 (UniProt P50570), the log2 fold change was -0.022.
